Reference: PubChem BioAssay AID1159580 (chemical genetic matrix, 2015)
“And” between values parts separate entries of the source, which are not always exact repeats. Equal entries are not always repeated. Out of some 5,500 compounds screened, about 2,000 (36%) were called active. Inconclusive results (about 18%) are left out. No stated cut-off is given here; in the data, active means normalized growth mostly below about 0.91 (no sharp cut-off); inconclusive means no clear call, values can overlap the other calls; inactive means mostly above about 0.92. Some of the results follow.

Test: chemical genetic growth profiling, strain panel (AID 1159580);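 further: tested at 20 µM; growth read once vehicle control cultures reached saturation at 30 °C; 1 = growth at the plate median or of vehicle wells; lower values mean less growth of the strain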
Details: S. cerevisiae deletion strains, growth OD

Measured: normalized growth

O=C1C=CC2=C3c4cc(O)c(O)cc4C[C@@]3(O)COC2=C1
inactive: locus YAL021C, strain ccr4, active compounds read low 0.965 | locus YAL026C, strain drs2, active compounds read low 0.973 | locus YAL030W, strain snc1, active compounds read low 0.979 | locus YBL061C, strain skt5, active compounds read low 0.992 | locus YBR009C, strain hhf1, active compounds read low 0.984 | locus YBR021W, strain FUR4, active compounds read low 1.01 | locus YBR023C, strain chs3, active compounds read low 0.99 | locus YBR171W, strain sec66, active compounds read low 0.988 | locus YBR229C, strain ROT2, active compounds read low 0.998 | locus YBR231C, strain swc5, active compounds read low 0.978 | locus YBR279W, strain paf1, active compounds read low 0.985 | locus YCL011C, strain gbp2, active compounds read low 0.975 | locus YCL016C, strain dcc1, active compounds read low 0.95 | locus YCL029C, strain bik1, active compounds read low 1 | locus YCL061C, strain MRC1, active compounds read low 0.98 | locus YCL069W, strain vba3, active compounds read low 0.981 | locus YCR088W, strain abp1, active compounds read low 0.99 | locus YDL005C, strain med2, active compounds read low 0.966 | locus YDL035C, strain GPR1, active compounds read low 1.03 | locus YDL040C, strain nat1, active compounds read low 0.97 | locus YDL074C, strain BRE1, active compounds read low 1 | locus YDL101C, strain DUN1, active compounds read low 0.981 | locus YDL134C, strain PPH21, active compounds read low 0.998 | locus YDL185W, strain tfp1, active compounds read low 0.985 | locus YDL192W, strain arf1, active compounds read low 1.01 | locus YDR001C, strain nth1, active compounds read low 0.978 | locus YDR069C, strain doa4, active compounds read low 0.94 | locus YDR101C, strain arx1, active compounds read low 1.05 | locus YDR137W, strain rgp1, active compounds read low 1.01 | locus YDR150W, strain NUM1, active compounds read low 1 | locus YDR159W, strain sac3, active compounds read low 0.986 | locus YDR162C, strain NBP2, active compounds read low 1.03 | locus YDR195W, strain ref2 0.939 | locus YDR297W, strain sur2, active compounds read low 0.981 | locus YDR318W, strain mcm21, active compounds read low 0.998 | locus YDR334W, strain swr1, active compounds read low 0.967 | locus YDR335W, strain msn5, active compounds read low 0.969 | locus YDR388W, active compounds read low 1 | locus YDR392W, strain spt3, active compounds read low 0.95 | locus YDR502C, strain sam2, active compounds read low 0.999 | locus YEL003W, strain gim4, active compounds read low 0.989 | locus YEL037C, strain rad23, active compounds read low 0.981 | locus YEL061C, strain CIN8 (second series), active compounds read low 0.975 | locus YER015W, strain faa2, active compounds read low 0.982 | locus YER016W, strain bim1, active compounds read low 0.976 | locus YER110C, active compounds read low 0.986 | locus YER111C, strain swi4, active compounds read low 0.98 | locus YER155C, strain BEM2 (second series), active compounds read low 0.972 | locus YER155C, strain BEM2, active compounds read low 1.02 | locus YER167W, strain BCK2, active compounds read low 1.01 | locus YFR010W, strain ubp6, active compounds read low 0.963 | locus YGL078C, strain dbp3, active compounds read low 0.967 | locus YGL086W, strain mad1, active compounds read low 1.01 | locus YGL167C, strain pmr1, active compounds read low 0.964 | locus YGL173C, strain kem1, active compounds read low 0.977 | locus YGL227W, strain vid30, active compounds read low 0.989 | locus YGL240W, strain doc1, active compounds read low 0.985 | locus YGL248W, strain PDE1, active compounds read low 0.981 | locus YGL253W, strain hxk2, active compounds read low 0.978 | locus YGR135W, strain pre9, active compounds read low 0.954 | locus YGR252W, strain gcn5, active compounds read low 0.939 | locus YHR013C, strain ard1, active compounds read low 0.954 | locus YHR027C, strain rpn1, active compounds read low 0.972 | locus YHR030C, strain SLT2, active compounds read low 1.03 | locus YHR079C, strain IRE1 (second series), active compounds read low 1 | locus YHR079C, strain IRE1, active compounds read low 1.02 | locus YHR094C, strain hxt1, active compounds read low 0.994 | locus YHR129C, strain ARP1, active compounds read low 0.997 | locus YHR142W, strain chs7, active compounds read low 0.963 | locus YHR200W, strain rpn10, active compounds read low 0.991 | locus YIL066C, strain RNR3, active compounds read low 1.01 | locus YIL073C, strain SPO22, active compounds read low 0.996 | locus YIL125W, strain kgd1, active compounds read low 0.994 | locus YIR030C, strain dcg1, active compounds read low 0.999 | locus YJL092W, strain hpr5, active compounds read low 0.991 | locus YJL095W, strain BCK1 (second series), active compounds read low 0.975 | locus YJL095W, strain BCK1, active compounds read low 0.979 and 1.04 | locus YJL115W, strain asf1, active compounds read low 0.975 | locus YJL129C, strain trk1, active compounds read low 1 | locus YJL134W, strain LCB3, active compounds read low 1.01 | locus YJL154C, strain vps35, active compounds read low 0.981 | locus YJL164C, strain tpk1, active compounds read low 0.962 | locus YJL166W, strain qcr8, active compounds read low 0.979 | locus YJL168C, strain set2, active compounds read low 0.996 | locus YJL187C, strain SWE1 (second series), active compounds read low 0.96 | locus YJL187C, strain SWE1, active compounds read low 0.988 | locus YJR043C, strain POL32, active compounds read low 1.03
